Results on twelve molecules are retold here after ChEMBL document CHEMBL5724796, “Tm Shift (DSF) assay results for EUbOPEN Chemogenomics Library” (2024).

Common to all, as to conditions: Compound concentration 20.0 uM
Experiment [1] has as its target Tyrosine-protein kinase ABL1 (Homo sapiens) (UniProt P00519).
The target of experiment [2] is Bromodomain-containing protein 4 (Homo sapiens) (UniProt O60885).
Experiment [3] has as its target Cyclin-dependent kinase 2 (Homo sapiens) (UniProt P24941).
The target in experiment [4] is Casein kinase I isoform delta (Homo sapiens) (UniProt P48730).
Sequence of Casein kinase I isoform delta (Homo sapiens) (P48730 whole entry, looked up, canonical isoform): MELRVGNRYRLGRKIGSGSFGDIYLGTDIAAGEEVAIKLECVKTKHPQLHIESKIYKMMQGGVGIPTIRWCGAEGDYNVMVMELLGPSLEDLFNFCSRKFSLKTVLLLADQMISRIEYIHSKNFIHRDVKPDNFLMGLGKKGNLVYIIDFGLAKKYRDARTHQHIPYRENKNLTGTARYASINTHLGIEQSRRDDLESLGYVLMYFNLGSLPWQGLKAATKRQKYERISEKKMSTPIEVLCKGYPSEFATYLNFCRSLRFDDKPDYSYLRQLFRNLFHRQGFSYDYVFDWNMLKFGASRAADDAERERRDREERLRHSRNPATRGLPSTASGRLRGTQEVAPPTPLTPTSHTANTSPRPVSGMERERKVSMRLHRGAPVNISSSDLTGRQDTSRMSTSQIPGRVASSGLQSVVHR
Experiment [5] deals with Glycogen synthase kinase-3 beta (Homo sapiens) (UniProt P49841).
Sequence of Glycogen synthase kinase-3 beta (Homo sapiens) (P49841 whole entry, looked up): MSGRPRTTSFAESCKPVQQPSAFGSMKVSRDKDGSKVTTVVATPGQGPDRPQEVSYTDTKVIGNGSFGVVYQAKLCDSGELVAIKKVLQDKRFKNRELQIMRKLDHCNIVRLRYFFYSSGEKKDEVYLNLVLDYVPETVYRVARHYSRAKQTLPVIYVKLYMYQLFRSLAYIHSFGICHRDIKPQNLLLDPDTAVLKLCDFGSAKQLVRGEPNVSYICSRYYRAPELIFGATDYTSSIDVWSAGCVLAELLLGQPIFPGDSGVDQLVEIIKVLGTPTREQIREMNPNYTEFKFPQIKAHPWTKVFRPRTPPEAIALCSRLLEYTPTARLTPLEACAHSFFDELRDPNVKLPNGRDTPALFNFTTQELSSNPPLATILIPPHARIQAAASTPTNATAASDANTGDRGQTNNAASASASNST
For experiment [6], the target named is Mitogen-activated protein kinase 1 (Homo sapiens) (UniProt P28482).
Sequence of Mitogen-activated protein kinase 1 (Homo sapiens) (P28482 whole entry): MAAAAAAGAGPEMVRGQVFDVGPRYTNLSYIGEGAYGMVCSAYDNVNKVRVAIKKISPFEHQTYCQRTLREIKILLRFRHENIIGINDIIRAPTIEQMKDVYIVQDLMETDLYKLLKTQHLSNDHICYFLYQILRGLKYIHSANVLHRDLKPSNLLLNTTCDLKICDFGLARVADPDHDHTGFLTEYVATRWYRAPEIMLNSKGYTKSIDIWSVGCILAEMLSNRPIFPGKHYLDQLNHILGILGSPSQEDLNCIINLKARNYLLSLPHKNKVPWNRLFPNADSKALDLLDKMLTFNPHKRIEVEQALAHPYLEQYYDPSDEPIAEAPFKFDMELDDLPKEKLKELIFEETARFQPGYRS
Experiment [7] concerns the target T1, Aurora kinase A (Homo sapiens) (UniProt O14965).
T1 sequence (whole entry): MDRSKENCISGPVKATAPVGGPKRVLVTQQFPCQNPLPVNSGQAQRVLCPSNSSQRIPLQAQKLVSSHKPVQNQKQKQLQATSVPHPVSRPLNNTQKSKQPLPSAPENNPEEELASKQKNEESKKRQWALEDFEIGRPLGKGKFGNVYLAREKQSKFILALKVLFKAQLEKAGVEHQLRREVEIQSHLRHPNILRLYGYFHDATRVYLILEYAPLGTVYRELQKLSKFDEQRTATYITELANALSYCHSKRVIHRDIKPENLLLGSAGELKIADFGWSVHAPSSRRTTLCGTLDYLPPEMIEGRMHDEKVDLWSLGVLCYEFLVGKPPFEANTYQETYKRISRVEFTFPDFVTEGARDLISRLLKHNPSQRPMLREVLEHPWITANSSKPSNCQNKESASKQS

Experiment [8] addresses T2, Transcription intermediary factor 1-alpha (Homo sapiens) (UniProt O15164).
T2 sequence (whole entry): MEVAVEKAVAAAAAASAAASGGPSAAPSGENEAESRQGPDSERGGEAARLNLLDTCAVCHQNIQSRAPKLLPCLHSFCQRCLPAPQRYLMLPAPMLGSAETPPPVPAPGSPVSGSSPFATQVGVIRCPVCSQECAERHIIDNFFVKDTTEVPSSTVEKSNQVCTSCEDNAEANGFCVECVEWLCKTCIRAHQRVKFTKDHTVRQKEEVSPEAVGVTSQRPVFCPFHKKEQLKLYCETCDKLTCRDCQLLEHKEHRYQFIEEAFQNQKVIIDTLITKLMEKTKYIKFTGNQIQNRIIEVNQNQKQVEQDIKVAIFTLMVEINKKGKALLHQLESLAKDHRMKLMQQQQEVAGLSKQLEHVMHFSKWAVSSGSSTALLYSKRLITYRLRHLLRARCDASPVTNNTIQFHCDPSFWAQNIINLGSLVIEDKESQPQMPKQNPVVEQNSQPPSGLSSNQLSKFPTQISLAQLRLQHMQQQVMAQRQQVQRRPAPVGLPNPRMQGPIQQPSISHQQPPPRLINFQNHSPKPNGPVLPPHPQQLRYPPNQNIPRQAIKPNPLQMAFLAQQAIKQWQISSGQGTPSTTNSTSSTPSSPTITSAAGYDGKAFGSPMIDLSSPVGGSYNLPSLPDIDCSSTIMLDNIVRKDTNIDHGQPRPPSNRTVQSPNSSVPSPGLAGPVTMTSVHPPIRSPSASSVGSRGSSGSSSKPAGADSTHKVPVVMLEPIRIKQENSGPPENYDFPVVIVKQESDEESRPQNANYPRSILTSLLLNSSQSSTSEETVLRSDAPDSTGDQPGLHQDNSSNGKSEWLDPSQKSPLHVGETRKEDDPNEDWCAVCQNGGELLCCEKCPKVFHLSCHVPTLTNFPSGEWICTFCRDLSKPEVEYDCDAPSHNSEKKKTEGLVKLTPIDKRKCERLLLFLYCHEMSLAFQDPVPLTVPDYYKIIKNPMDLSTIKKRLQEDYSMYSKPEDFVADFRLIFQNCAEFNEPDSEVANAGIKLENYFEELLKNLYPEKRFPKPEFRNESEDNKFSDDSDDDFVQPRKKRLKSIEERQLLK

The structures appear in SMILES notation. Residues, ends and D or L forms follow the SMILES beside them.

Sequence of Tyrosine-protein kinase ABL1 (Homo sapiens) (P00519 whole entry): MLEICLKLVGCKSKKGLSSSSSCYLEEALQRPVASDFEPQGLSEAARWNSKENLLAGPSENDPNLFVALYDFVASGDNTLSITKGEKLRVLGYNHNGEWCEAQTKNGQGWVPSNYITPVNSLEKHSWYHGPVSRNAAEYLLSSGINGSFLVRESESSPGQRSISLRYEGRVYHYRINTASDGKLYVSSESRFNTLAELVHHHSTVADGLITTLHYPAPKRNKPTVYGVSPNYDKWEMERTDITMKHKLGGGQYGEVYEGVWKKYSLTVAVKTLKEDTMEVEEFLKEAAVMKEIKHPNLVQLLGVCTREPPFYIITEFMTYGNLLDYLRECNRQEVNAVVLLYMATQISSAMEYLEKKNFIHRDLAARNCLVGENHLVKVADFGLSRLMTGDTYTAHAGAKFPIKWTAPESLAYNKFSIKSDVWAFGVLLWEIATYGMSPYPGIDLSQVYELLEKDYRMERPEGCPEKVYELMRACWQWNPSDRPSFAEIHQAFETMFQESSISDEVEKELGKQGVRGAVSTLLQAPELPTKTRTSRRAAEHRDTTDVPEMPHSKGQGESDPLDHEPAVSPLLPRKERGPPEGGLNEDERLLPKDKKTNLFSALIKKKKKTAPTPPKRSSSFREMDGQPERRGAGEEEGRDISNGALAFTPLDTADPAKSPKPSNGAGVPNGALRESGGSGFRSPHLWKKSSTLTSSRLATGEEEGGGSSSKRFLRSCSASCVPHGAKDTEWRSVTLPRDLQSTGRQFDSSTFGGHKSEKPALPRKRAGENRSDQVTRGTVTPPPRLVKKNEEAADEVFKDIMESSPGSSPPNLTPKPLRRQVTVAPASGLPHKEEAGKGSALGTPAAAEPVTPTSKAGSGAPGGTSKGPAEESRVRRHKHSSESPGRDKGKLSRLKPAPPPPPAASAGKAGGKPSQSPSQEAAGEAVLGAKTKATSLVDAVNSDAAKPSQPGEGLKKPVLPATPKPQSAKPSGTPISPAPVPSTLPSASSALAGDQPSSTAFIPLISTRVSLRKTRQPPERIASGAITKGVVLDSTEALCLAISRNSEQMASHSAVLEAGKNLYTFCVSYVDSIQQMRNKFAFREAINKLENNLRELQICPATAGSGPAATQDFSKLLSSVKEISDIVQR

Turning to `CC(C)N(CCCNC(=O)Nc1ccc(C(C)(C)C)cc1)C[C@H]1O[C@@H](n2ccc3c(N)ncnc32)[C@H](O)[C@@H]1O`, the ΔTm (usually the shift of the melting midpoint relative to a reference) in experiment [1] was 0.45 °C; in experiment [2], -1.62 °C; in experiment [3], 0.52 °C; in experiment [4], 0.47 °C; in experiment [5], -0.31 °C; in experiment [6], 0.01 °C. Also, the ΔTm in experiment [7] is 0.01 °C; in experiment [8], -1.18 °C.

For `Cc1cc2cc(NS(=O)(=O)c3ccc(C#N)cc3)ccc2n(C)c1=O`, the ΔTm in experiment [1] was 0.57 °C; in experiment [2] it was -0.91 °C; in experiment [3] it was 0.09 °C; in experiment [4], 0.09 °C; in experiment [5], 0.03 °C; in experiment [6], -3 °C. The ΔTm was -1.09 °C in experiment [7] and 0.17 °C in experiment [8].

Regarding `CCCNC(=O)[C@H]1O[C@@H]1C(=O)N[C@H](C(=O)N1CCC[C@H]1C(=O)O)[C@@H](C)CC`, the ΔTm in experiment [1] was 0.43 °C; in experiment [2], -1.16 °C; in experiment [3], -0.18 °C; in experiment [4] it was -0.02 °C; in experiment [5] it was 0.22 °C; in experiment [6], -0.39 °C. Also, the ΔTm is -1.17 °C in experiment [7] and -0.81 °C in experiment [8].

As to `C[C@@H](Oc1ccc(S(C)(=O)=O)cc1C(=O)N1C[C@@H]2C[C@]2(c2cc(C(F)(F)F)on2)C1)C(F)(F)F`, the thermal shift (ΔTm) is 0.62 °C in experiment [1]; -3.24 °C in experiment [2]; 0.09 °C in experiment [3]; -0.17 °C in experiment [4]; -0.39 °C in experiment [5]; 0.07 °C in experiment [6]. Further, the results for the ΔTm in experiment [7] and in experiment [8] were -2.51 °C and 0.43 °C, respectively.

Turning to `CCOC(=O)NCCCC(=O)NCCc1ccccc1`, the ΔTm in experiment [1] is 0.36 °C; in experiment [2] it was -0.9 °C; in experiment [3], -0.09 °C; in experiment [4] it was 0.24 °C; in experiment [5], 0.15 °C; in experiment [6] it was 0.16 °C. The ΔTm in experiment [7] was -1.13 °C; in experiment [8], -0.68 °C.

Regarding `CC(=O)N[C@@H](CC(C)C)C(=O)N[C@@H](CCC(=O)O)C(=O)N[C@H](C(=O)N[C@H](C=O)CC(=O)O)C(C)C` (Ac-LEVD-aldehyde), the ΔTm in experiment [1] is 0.2 °C; in experiment [2], -2.55 °C; in experiment [3], -0.57 °C; in experiment [4] it was 0.25 °C; in experiment [5], -2.05 °C; in experiment [6] it was -0.12 °C. For the same molecule, the figures for the ΔTm in experiment [7] and in experiment [8] were -1.87 °C and -2.52 °C, respectively.

Regarding `Cc1ncccc1-c1cnc(NCc2c(F)ccc3c2CCO3)n2cnnc12`, the ΔTm is 0.04 °C in experiment [1]; -1.73 °C in experiment [2]; 0.42 °C in experiment [3]; 0.15 °C in experiment [4]; -0.06 °C in experiment [5]; 0.37 °C in experiment [6]. For the same molecule, the ΔTm in experiment [7] was -0.39 °C; in experiment [8], -1.52 °C.

Consider `CCOCC1(COCC)CCC(c2n[nH]cc2CN(C)CCNC)CC1`, for which the ΔTm is 0.58 °C in experiment [1]; -1.39 °C in experiment [2]; -0.06 °C in experiment [3]; 0.56 °C in experiment [4]; -1.08 °C in experiment [5]; 0.33 °C in experiment [6]. In addition, the values for the ΔTm in experiment [7] and in experiment [8] were -0.08 °C and -1.29 °C, respectively.

As to `Nc1ccc(-c2cccs2)cc1NC(=O)c1ccc2nc(N3CCNCC3)ccc2c1`, the ΔTm in experiment [1] is 3.35 °C; in experiment [2], -2.49 °C; in experiment [3], 1.41 °C; in experiment [4], 0.14 °C; in experiment [5] it was 0.38 °C; in experiment [6], -0.25 °C. The ΔTm was -0.39 °C in experiment [7] and -0.74 °C in experiment [8].

Consider `Cc1cc(C)nc(SCC(=O)Nc2ncc(Cc3cccc(OCc4cn(Cc5ccccc5)nn4)c3)s2)n1`, for which the ΔTm was -4.58 °C in experiment [1]; -6.78 °C in experiment [2]; -3.98 °C in experiment [3]; -2.38 °C in experiment [4]; -0.77 °C in experiment [5]; 0.65 °C in experiment [6]. For the same molecule, the results for the shift in melting temperature (ΔTm) in experiment [7] and in experiment [8] were -2.36 °C and 3.08 °C, respectively.

Turning to `CN1CCc2c(n(Cc3ccc(C(=O)NO)cc3)c3ccccc23)C1`, the thermal shift (ΔTm) in experiment [1] was 0.24 °C; in experiment [2], -1.44 °C; in experiment [3], 0.56 °C; in experiment [4], -0.06 °C; in experiment [5] it was -0.89 °C; in experiment [6], 0.14 °C. Moreover, the results for the ΔTm in experiment [7] and in experiment [8] were -0.37 °C and -1.21 °C, respectively.

Turning to `O=C(CCCCCCNC(=O)c1cnc(N(c2ccccc2)c2ccccc2Cl)nc1)NO`, the thermal shift (ΔTm) is 0.43 °C in experiment [1]; -2.47 °C in experiment [2]; 0.09 °C in experiment [3]; 0.15 °C in experiment [4]; -0.06 °C in experiment [5]; -0.04 °C in experiment [6]. In addition, the ΔTm in experiment [7] was -0.63 °C; in experiment [8] it was -0.75 °C.
